Experimental data as given in the supplement of paper PMC6555819.

Legend:
Assay in all cases: PBM binding z-score (relative to random genomic background probes); higher = stronger binding; sequences stand for … in GC…GCGATTGACAGCGTAGAATGAAGG
[1] = tested on: PPARg:RXRa DBDmut IVT, anti-RXR (DBD mutation: RXRa K156A/R161A, NR concentration 270 nM, RXRa partner concentration 90 nM)
In short: (§1)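 The probes on custom Agilent 4×180K protein-binding microarrays were double-stranded, with 34-nt variable regions bearing direct-repeat seeds, single-nucleotide variants, half-site ablations and random human genomic background sequences. Incubation lasted 1 h with ligand-free nuclear receptor dimers in PBS pH 7.4, 2% milk, 0.02% Triton X-100, 1 mM DTT, 0.2 mg/mL BSA and 0.4 mg/ml salmon testes DNA. Antibodies against each partner (one per run) detected bound dimers, and fluorescence scans were regression-normalized. Binding z-scores take the random background probes as reference.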

[2] = tested on: PPARg:RXRa IVT, anti-PPARg (NR concentration 270 nM, RXRa partner concentration 90 nM)
In short: as §1

[3] = tested on: PPARg DBDmut:RXRa IVT, anti-PPARg (DBD mutation: PPARg1 K132A/R137A, NR concentration 270 nM, RXRa partner concentration 90 nM)
In short: as §1

[4] = tested on: PPARg DBDmut IVT, anti-PPARg (DBD mutation: PPARg1 K132A/R137A, NR concentration 270 nM)
In short: as §1

[5] = tested on: PPARg homodimer (NR concentration 180 nM)
In short: as §1

[6] = tested on: PXR:RXRa (NR concentration 270 nM, RXRa partner concentration 90 nM)
In short: as §1

[7] = tested on: PXR homodimer (NR concentration 270 nM)
In short: as §1

[8] = tested on: RARa:RXR (NR concentration 270 nM, RXRa partner concentration 90 nM)
In short: as §1

[9] = tested on: RARa homodimer (NR concentration 270 nM)
In short: as §1

[10] = tested on: RARb:RXRa (NR concentration 270 nM, RXRa partner concentration 90 nM)
In short: as §1

Row | Sequence | PBM binding z-score [1] | PBM binding z-score [2] | PBM binding z-score [3] | PBM binding z-score [4] | PBM binding z-score [5] | PBM binding z-score [6] | PBM binding z-score [7] | PBM binding z-score [8] | PBM binding z-score [9] | PBM binding z-score [10]
1 | AGGATGAGGTTATACGTAGATCAGGGAAGAAAGT | 0.241 | 0.698 | 1.41 | 0.577 | 1.34 | 1.6 | 1.47 | 1.71 | 1.01 | 1.77
2 | TCTATTAGTTGATTAGGGCAACCGGAACAGCGGA | 2.14 | 1.3 | 0.694 | 0.839 | 1.02 | 0.35 | 0.534 | 0.296 | 0.818 | 1.06
3 | CCTGCTGGGCCATCAGGTCATTGATATCAACGTT | 1.27 | 1.52 | -0.402 | -0.46 | 0.175 | 1.55 | 0.128 | 1.83 | -0.97 | 2.02
4 | TCATATAGGTCAAGGTGAAAGTCGAACGATATGA | 6.82 | 7.8 | 3.34 | 3.56 | 2.98 | 3.06 | 0.0786 | 3.99 | 0.732 | 4.84
5 | CCGACTGGGGCATAGGGTTACCATAAGCCAGCCC | 2.48 | 3.41 | -0.334 | -1.39 | 0.589 | 0.141 | -0.597 | 0.817 | -1.05 | 1.25
6 | CCGAGTAGGTTATGGGGGATTCAGGCAACGGTGA | 4.03 | 3.95 | 3.42 | 4.43 | 2.01 | 1.17 | 1.05 | 1.26 | 1.69 | 1.33
7 | TCTAGTTGGTCACGGAGGTCTCACACGACGGGTA | 2.19 | 2.67 | 0.65 | 1.23 | 1.03 | 0.478 | -0.307 | 0.619 | -0.249 | 1.91
8 | CCGACTGGGGCAAGGTAACCATAACGCACAGCCA | 2.79 | 2.75 | 0.115 | -0.601 | 0.0706 | -0.546 | -0.376 | 0.0797 | 0.0514 | 0.619
9 | GCGACTGGGGCAAAGCAGGTCACCATAAGGTTGG | 3.8 | 4.81 | 0.568 | -0.842 | 1.51 | 3.05 | -0.164 | 2.96 | -0.0737 | 2.42
10 | CTGCCAAGGTGAACAAGGTCGTTGATTACTATTC | 2.22 | 2.18 | -0.417 | -1 | 0.571 | 2.35 | 1.73 | 1.9 | -0.469 | 2.08
11 | CCTCGGAGGACAGAAGGTCGGAGCTGTCCGCTTT | -0.473 | -0.963 | -1.7 | -2.08 | 0.00885 | -0.282 | -0.764 | -0.413 | -0.449 | 1.12
12 | TCTTGTAGATCAAAGGTTCAGAAAGCCGAAGCCT | 1.88 | 1.55 | 0.156 | 0.203 | 0.638 | 0.73 | -0.103 | 1.13 | -0.254 | 0.898
13 | CCTCGGAGGACAACAGGAGGTCAGAGCTGCCAGA | 0.299 | 0.564 | -0.994 | -1.03 | 1.72 | 2.02 | 0.105 | 2.3 | 0.364 | 2.84
14 | AATACAGGGTCATCGGAGGCCAGAGTACGCACAG | 2.24 | 4.03 | 1.88 | 1.83 | 2.39 | 5.97 | 0.898 | 4.9 | 1.32 | 4.47
15 | CAAACTAGATCAAGAGGTCAAAGTCCGCTTCCCG | 2.78 | 3.67 | 0.521 | 0.139 | 2.25 | 5.07 | 1.99 | 5.22 | 1.44 | 4.06
16 | TCTCGGAGGACACGAAAGGTCAGGGCTCGACATC | 1.91 | 1.97 | 0.171 | -0.651 | 2.95 | 4.44 | 0.147 | 4.93 | 0.454 | 4.4
17 | TCATATAGGTAACCAGGTGAAAGTCCGTAAGTTA | 5.2 | 5.99 | 0.0685 | 0.802 | 1.14 | 0.852 | 0.506 | 1.06 | 0.583 | 1
18 | CCGACTGGGGCAAAGCTTACCATACTCAGTACGA | 4.39 | 2.85 | -0.291 | -0.457 | 0.119 | -0.708 | -0.701 | -0.665 | -0.639 | 0.229
19 | CATGCTAGGTCATGGTCAGCTAATCTACAGTATG | 3.61 | 3.51 | 0.62 | 0.712 | 1.58 | 1.4 | -0.662 | 2.58 | 0.163 | 3.92
20 | TATGCAGGGTCAAAGGCCAGAGTACGAATGTCGA | 1.27 | 3.92 | 0.572 | 0.66 | 2.29 | 4.49 | -0.344 | 6.18 | -0.114 | 4.34
21 | ATCTCTAGGTAACCAAGTTGAGTGAATGCCGAAC | 3.51 | 2.64 | 0.787 | 1.26 | 0.031 | -0.00792 | 0.194 | 0.144 | 0.0193 | 0.243
22 | CCTTACGGGTCACTCCAGGTAATAGCATCGGAGT | 2.28 | 3.72 | 0.64 | 0.618 | 2.25 | 3.63 | 0.169 | 3.88 | 0.163 | 3.72
23 | CGTCCAAGGTCAATGCTATGTCAGTGAAAGCATT | 2.87 | 3.43 | -0.154 | 0.266 | 2.06 | 3.61 | 0.424 | 3.88 | 0.262 | 5.07
24 | ACTAGCAGGCCAAGGGTCACTCCAGATTAGTCCG | 1.08 | 3.57 | -0.0917 | -0.469 | 1.44 | 2.68 | 0.019 | 3.79 | 0.278 | 3.42
